DT40 TDP1 no CPT: qHTS for Inhibitors of human tyrosyl-DNA phosphodiesterase 1 (TDP1): qHTS in cells in absence of CPT; DT40 Tdp1-/- hTDP1 cells, no CPT, ATP luminescence, 48 h; Potency, µM (top dose mostly 46.2 µM), inactives show top-dose activity change, negative = growth inhibition, hits mostly inhibitors; actives 15% (n = 420,000); AID 686978, 2013; further: potency means the concentration at half of the fitted maximal effect; nearly all actives have a fitted effect of over 55% in size
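Luminescent ATP content (CellTiter-Glo) served as the growth readout. Knockout chicken DT40 cells expressing human TDP1 were exposed to compounds without camptothecin for a minimum 48 hr at 37 °C.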
HT1080 IDH1KD tx: toxicity to HT-1080 IDH1 knockdown cells (counter line) | HT-1080 IDH1 knockdown viability, ATP luminescence, 48 h | Potency, µM (highest dose often 46.1 µM), for inactives: top-dose activity, negative = toxicity, actives largely listed as cytotoxic | actives 2% (n = 360,000) | AID 686971;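 further: potency means the concentration at half of the fitted maximal effect; 0% = DMSO wells and -100% = cell-free medium wells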
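% activity derives from luminescence (CellTiter-Glo), normalised to DMSO and no-cell wells. HT-1080-IDH1KD cells, 750/well, had 48 h compound exposure at 37 °C.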
IL-1B inflam inh: inhibitors of inflammasome signaling (IL-1 beta secretion) | THP-1 LPS/ATP IL-1B secretion, AlphaLISA, 16 h; hits give low values | activity change, % at 57.5 µM | actives 4.7% (n = 360,000) | AID 743279; in the data active means activity change below about -50%; inconclusive means mostly about -30% to -49%
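THP-1 cells pretreated 1 hr with compounds (up to 57.5 uM final), then stimulated with LPS (250 ng/mL final) plus ATP (1.25 mM final); secreted IL-1B measured by AlphaLISA after 16 hr, decreased signal indicating inhibition.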
TDP1 cell CPT: DT40-hTDP1 cell growth loss with CPT. chicken DT40 Tdp1-/-;hTDP1 cells + 20 nM CPT, ATP luminescence, 48 h. Potency, µM (titrated, usually from 46.2 µM), without a hit: top-dose activity change, negative = growth inhibition, hits mostly inhibitors. actives 12% (n = 420,000); further: potency means the concentration at half of the fitted maximal effect; nearly all actives have a fitted effect of over 55% in size
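Cell growth measured by CellTiter-Glo luminescence after a minimum 48 h, 37 C compound exposure with 20 nM CPT in Tdp1-knockout DT40 cells stably expressing hTDP1, seeded 400/well; qHTS titration format.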
HT1080NT lethal: kills 2HG-producing HT-1080-NT fibrosarcoma cells. HT-1080-NT fibrosarcoma viability, CellTiter-Glo ATP luminescence, 48 h. Potency, µM (highest dose often 46.1 µM), for inactives: top-dose activity, negative = less viability, hits mostly cytotoxic. actives 1.6% (n = 360,000). AID 686970;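 further: NT is the 2HG producing partner of a matched IDH1 knockdown line; potency means the concentration at half of the fitted maximal effect; 0% = DMSO-treated cells and -100% = media-only wells without cells; nearly all actives have a fitted effect of over 55% in size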
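Fibrosarcoma NT cells, 750 per well in 5% FBS RPMI, were exposed to compound for 48 hours. Viability: CellTiter-Glo luminescence.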
Starred values were filed as active, the others as inactive; u = inconclusive; x = not tested or not shown; [ ] = dose if it differs, or a comment. This is a sample that favours compounds with a hit; in the whole collection about 19% have one here. Unless noted, the call rests on the fitted dose curve; in most records, active means well fitted curve in the direction sought with a large enough effect; inconclusive means small, poorly fitted or top-dose-only effect, or another doubt; inactive means no such curve, though single readings can be large; an effect the other way counts as inactive or inconclusive. Unless noted, on the % scale 0 is the no-effect control and ±100 the full control effect.

SMILES	DT40 TDP1 no CPT	HT1080 IDH1KD tx	IL-1B inflam inh	TDP1 cell CPT	HT1080NT lethal
CSc1nc2[nH]c(=O)n(O)c(=O)c2n1Cc1ccccc1	18µM*	u	-9	u	u
CCOC(=O)c1cc(-c2ccccc2)sc1NC(=O)C(C)Sc1nnc(N)s1 (stereo unspecified)	u	0%	-11	u	-2%
Cc1[nH]c2ccc(C(=O)N3CCC(C(N)=O)CC3)cc2c1C	5%	5%	-13	8%	0%
COc1ccc(CCNC(=O)c2ccc3c(c2)N(Cc2ccc(Cl)cc2)C(=O)c2ccccc2S3)cc1OC	16µM*	x	x	u	x
CCCC[C@@H]1CC2=C(C(=O)OC(C)(C)O2)[C@H](c2ccc(C(C)C)cc2)O1	u	-25%	48	-29%	u
Cc1noc2ncnc(Sc3c(Cl)cccc3Cl)c12	16µM*	u	-115*	18µM*	u
Cc1ccc(NC(=S)N(CCCN2CCCC2)Cc2cccn2Cc2ccc(Cl)cc2)cc1C	21µM*	-16%	-4	u	1%
COc1cc2ccccc2cc1C(=O)Nc1cccc(-c2nc3cc(C)c(C)cc3o2)c1	15µM*	x	x	u	x
O=C(Nc1ccon1)c1cc2c(s1)CCCCCC2	-13%	-1%	0	-4%	-4%[9.24 µM]
CN(C)CCNC(=O)c1cccc(-c2cnc3c(NC=O)cc(-c4ccc(C(=O)N5CCOCC5)cc4)cn23)c1	12%	1%	-5	-1%	17%
O=C(Nc1ccc(F)cc1)c1oc2ccccc2c1NC(=O)C1CCCCC1	29µM*	x	x	u	x
Cc1c(C(=O)N(C)c2cccc(C(F)(F)F)c2)sc2nc3n(c(=O)c12)CCCCC3	15µM*	x	x	u	x
Cc1ccc(CNC(=O)c2ccc3c(=O)n4c(-c5ccc(C)cc5)csc4nc3c2)cc1	9.2µM*	2%	18	7.3µM*	1%
CC(=O)c1ccc(NC(=O)Cn2cc(S(=O)(=O)Cc3cccc(Cl)c3)c3ccccc32)cc1	23µM*	x	x	23µM*	x
O=C(Nc1ccc(Nc2ccccc2)cc1)c1ccc(Cl)cc1Cl	u	u	u	15µM*	-13%
Cc1ccc(N(CC(=O)Nc2ccc(Br)c(C)c2)S(=O)(=O)c2c(C)[nH]c(=O)[nH]c2=O)cc1	15%	-11%	40	19%	-8%
O=C(NN=C1CCCCCC1)c1ccc(Cl)s1	3%	6%	15	-5%	6%
COc1cc(Cn2c(-c3nonc3N)nc3ccccc32)ccc1C	4.1µM*	1.8µM*	7	2.9µM*	3.7µM*
Cn1c(NC(=O)C[n+]2cc(-c3ccccc3)n3c2CCC3)cc(=O)n(C)c1=O	-9%	10%	31	-11%	12%
COc1ccc(NC(=O)C[C@H]2C(=O)N(c3ccccc3)C[C@@H]2C)cc1	u	3%	-16	-27%	4%
CCOc1cc(/C=C2\C(=N)N3N=C(S(C)(=O)=O)SC3=NC2=O)ccc1OCCOc1cccc(OC)c1	13µM*	-21%	-9	-3%	u
CN(C(=O)CSc1ncnc2ccccc12)C1CCCCC1	-15%	13%	-89*	-5%	12%
CCOc1ccc(OCC)c(-c2c(=O)n(OCc3ccc(C(C)(C)C)cc3)c3ccccc3[n+]2[O-])c1	18µM*	-6%	-29	21µM*	20%
COc1cc2nc(SCc3ccc(C(F)(F)F)cc3)n(Cc3cccs3)c(=N)c2cc1OC	21%	-2%	-6	-5%	0%
CCN(CC)c1c([N+](=O)[O-])c(=O)oc2ccccc12	-20%	14%	22	7%	14%
SMILES	DT40 TDP1 no CPT	HT1080 IDH1KD tx	IL-1B inflam inh	TDP1 cell CPT	HT1080NT lethal
Fc1ccc(-n2[nH]nnc2=S)cc1N1CCCC1	-1%	u	19	-18%	-2%
Cc1cc(N2CC(C)OC(C)C2)nc(C(C)C)n1 (stereo unspecified)	0%	14%	41	0%	16%
NC(COCc1ccccc1)c1csc(Nc2ccc(S(N)(=O)=O)cc2)n1 (stereo unspecified)	u	-5%	-10	u	-15%
C[C@H](NC(=O)C1CC(=O)N(c2ccc3c(c2)OCCO3)C1)C(=O)NCc1ccco1 (stereo partly specified)	23%	1%	0	-4%	8%
O=C(NCC1COc2ccccc2O1)c1c[nH]c2ccc(S(=O)(=O)N3CCOCC3)cc2c1=O (stereo unspecified)	13µM*	-7%	-4	12µM*	-3%
CCOc1ccc(S(=O)(=O)NCCc2sc(-c3ccc(C)cc3)nc2C)cc1	16µM*	x	x	u	x
CCOC(=O)C1(Cc2cccc(Cl)c2)CCCN(C(=O)c2cc(C)on2)C1 (stereo unspecified)	21µM*	4%	-1	18µM*	5%
CCC(=O)Nc1nonc1-c1nc2ccccc2n1CCC(C)C	9.2µM*	u	-9	u	-22%
COc1ccc(CC(N)c2csc(NC(=O)c3cc(C(C)(C)C)oc3C)n2)cc1 (stereo unspecified)	u	21µM*	-57*	23µM*	21µM*
Cc1ccc(-c2csc(NC(=O)CN3CCOCC3)n2)cc1C	16µM*	-3%	1	u	-6%
CCNC(=O)C1CCN(S(=O)(=O)c2ccc3c(c2)CCCN3C(C)=O)CC1	0%	x	x	-3%	x
Cc1nc2cnc(Oc3ccccc3)nc2n(C2CC2)c1=O	u	x	x	-25%	x
Cc1cccc(-n2c(CNC(=O)c3cccc(F)c3)nnc2SCC(=O)Nc2ccccc2F)c1	u	x	x	-19%	x
C/C(=N\OCC(=O)N/N=C/c1ccc(C)cc1O)c1cccs1	4.1µM*	0%	104	4.6µM*	-18%
CC(C(=O)NC1C=CS(=O)(=O)C1)N1C(=O)/C(=C/c2ccc(Cl)cc2)SC1=S (stereo unspecified)	u	-28%	-59*	u	-12%
